An excerpt weighted towards active compounds, which were near 11% of everything screened.
NPSR antag: blocks cAMP signaling of the human neuropeptide S receptor; CHO-NPSR cells, cAMP TR-FRET, antagonist mode; Potency, µM (top dose mostly 38.3 µM), usual class: inhibitors; 220,000 tested, 1% active; AID 1461; note: nearly all actives have a fitted effect of over 50% in size
ALDH1A1 block: inhibitors of human aldehyde dehydrogenase 1A1. P00352. Purified ALDH1A1, NADH fluorescence, propionaldehyde substrate. Potency, µM (titrated, usually from 75.3 µM), most hits filed as inhibitors. 220,000 tested, 7.3% active; active = well fitted inhibition curve with a large enough effect, not every such curve was filed as active; inconclusive = small, poorly fitted or top-dose-only effect, or another doubt; inactive = no such curve, though single readings can be large or run the other way
IMPase inh: membrane-permeable compound that blocks inositol monophosphatase | P97697 | 120,000 tested, under 10 active | CHO-M1 cells, IP1 accumulation, HTRF TR-FRET ratio | inhibition (IP1 accumulation), % at 46.1 µM | AID 901; active = well fitted curve in the direction sought with a large enough effect in the signal ratio, not every such curve was filed as active; inconclusive = small, poorly fitted or top-dose-only effect, or a change in a side signal; inactive = no such curve, though single readings can be large or run the other way; the % refers to the signal ratio;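 note: cells stimulated with carbachol in lithium chloride buffer; higher means more IMPase inhibition seen as more IP1 and lower FRET ratio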
Target sequence (P97697 whole entry, looked up): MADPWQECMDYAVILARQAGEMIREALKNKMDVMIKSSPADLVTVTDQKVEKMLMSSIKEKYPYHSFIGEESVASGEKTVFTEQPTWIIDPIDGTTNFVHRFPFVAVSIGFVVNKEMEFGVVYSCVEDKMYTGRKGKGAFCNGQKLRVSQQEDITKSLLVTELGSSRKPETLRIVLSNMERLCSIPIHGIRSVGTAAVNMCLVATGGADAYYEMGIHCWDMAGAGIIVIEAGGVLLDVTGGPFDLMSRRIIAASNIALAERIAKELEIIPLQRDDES
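The IP-One HTRF competitive assay in carbachol-stimulated CHO-M1 cells quantifies cellular IP1. Compounds spanned up to 46 uM final, and activity is expressed as AC50 from concentration-response fits of the ratio and donor data.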
IMPase Li inh: cell-permeable IMPase inhibitors with lithium potentiation. CHO-M1 cells, IP1 TR-FRET (IP-One), carbachol + lithium. Potency, µM (titrated, usually from 59.4 µM), usual class: inhibitors. 210,000 tested, 0.35% active. AID 1457;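 note: IP1 builds up when IMPase is blocked and the TR-FRET signal falls; nearly all actives have a fitted effect of over 50% in size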
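IP1 accumulation measured by competitive TR-FRET in lysed CHO-M1 cells after 30 min compound exposure at 37C, with a small lithium addition to potentiate weak responses. Hill-equation AC50 from ratio and donor-channel data.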
HPGD inh: inhibitors of human 15-hydroxyprostaglandin dehydrogenase (HPGD). P15428. purified HPGD, NADH fluorescence kinetic, PGE2 substrate. AID 894. Potency, µM, most hits filed as inhibitors. 150,000 tested, 4.3% active; active = well fitted inhibition curve with a large enough effect, not every such curve was filed as active; inconclusive = small, poorly fitted or top-dose-only effect, or another doubt; inactive = no such curve, though single readings can be large or run the other way
Target sequence (P15428 whole entry, looked up): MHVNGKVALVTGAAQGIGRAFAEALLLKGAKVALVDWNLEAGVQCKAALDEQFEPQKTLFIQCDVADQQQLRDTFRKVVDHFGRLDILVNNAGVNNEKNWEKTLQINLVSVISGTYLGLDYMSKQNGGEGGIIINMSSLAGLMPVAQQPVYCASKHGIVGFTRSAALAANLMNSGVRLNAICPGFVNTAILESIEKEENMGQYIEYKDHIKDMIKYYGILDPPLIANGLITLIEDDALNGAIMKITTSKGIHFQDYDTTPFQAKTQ
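20 nM HPGD preincubated 15 min at room temperature with compound in 50 mM Tris-HCl pH 8, 0.01% Tween 20. Started with 1 mM NAD+ and 30 uM prostaglandin E2; NADH fluorescence (360/450 nm) read 5 times over 30-s intervals, last minus first.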
PNC assembly inh: inhibitors of perinucleolar compartment assembly; activity change (PNC), negative = inhibition, % at 10 µM; PC3M PTB-GFP, PNC prevalence imaging, 16 h; hits give low values; 140,000 tested, 3.1% active;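 active = readout at or below -70, meaning at least 70% loss of cells showing the perinucleolar compartment, a nuclear body marking cancer cells; inconclusive = readout between -30 and a set limit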
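Compounds are pinned in duplicate onto adhered PC3M cells stably expressing GFP-tagged PTB and incubated 16 h at 37 C. Cells are then fixed, nuclei stained with Hoechst, and PNC-positive cells counted.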
Numbers stand for hits; [ ] = dose if it differs, or a comment. Unless noted, calls come from the whole dose curve; as a rule, active = well fitted curve in the direction sought with a large enough effect; inconclusive = small, poorly fitted or top-dose-only effect, or another doubt; inactive = no such curve, though single readings can be large; an effect the other way counts as inactive or inconclusive.

`CC(C(=O)N1CCN=C1c1ccccc1)N1C(=O)c2ccccc2C1=O` (configuration not stated) gave NPSR antag inactive.
`CC1CCCN(C(=O)CSc2nc3ccccc3o2)C1` (configuration not stated) gave NPSR antag inactive, ALDH1A1 block inactive, IMPase inh inactive, IMPase Li inh inactive, HPGD inh 12.6µM and PNC assembly inh inactive.
For COc1ccc(NS(=O)(=O)c2ccc(C(=O)N3CCN(Cc4ccccc4)CC3)cc2)cc1 the results were NPSR antag inactive, ALDH1A1 block 3.2µM and IMPase Li inh inactive.
`CCCNC(=O)c1ccc(N(Cc2ccccc2)S(C)(=O)=O)cc1` gave NPSR antag inactive, ALDH1A1 block inactive, IMPase inh inactive, IMPase Li inh inactive, HPGD inh inactive and PNC assembly inh -111.7.
`NC(=O)c1sc2nc3c(c(-c4ccco4)c2c1N)CCCC3` gave NPSR antag inactive.
Brc1ccc(-c2cn3nc4c(nc3n2)CCCC4)cc1 was read as NPSR antag inactive, ALDH1A1 block inconclusive, IMPase inh inactive, IMPase Li inh inactive, HPGD inh inconclusive and PNC assembly inh -99.8.
`O=C(c1ccco1)N1CCN(C(=O)c2ccc(Cn3cc(Br)cn3)o2)CC1` gave NPSR antag inactive, ALDH1A1 block inconclusive, IMPase inh inactive, IMPase Li inh inactive, HPGD inh inactive and PNC assembly inh inconclusive.
For Cn1c(=O)c2c(nc(NCc3ccc4c(c3)OCO4)n2Cc2ccccc2F)n(C)c1=O the results were NPSR antag inactive, ALDH1A1 block 13µM, IMPase inh inactive, IMPase Li inh inactive, HPGD inh inactive and PNC assembly inh inactive.
For O=C(N/N=C/c1ccc(N2CCOCC2)o1)c1cccc(F)c1 the results were NPSR antag inconclusive, ALDH1A1 block inconclusive, IMPase inh inactive, IMPase Li inh inactive, HPGD inh inactive and PNC assembly inh inconclusive.
O=C(CSc1nc2c(c(C(F)(F)F)n1)CCc1ccccc1-2)NCc1ccccc1 was read as NPSR antag inconclusive, ALDH1A1 block inconclusive, IMPase inh inactive, IMPase Li inh 10µM, HPGD inh inconclusive and PNC assembly inh inactive.
Screening O=C(CC1Nc2ccccc2NC1=O)Nc1ccc2c(c1)OCO2 (configuration not stated) returned NPSR antag inactive, ALDH1A1 block inconclusive and IMPase Li inh inactive.
`CCn1ccnc1CN(C)Cc1cn(-c2cc(C)ccc2C)nc1-c1ccccc1` gave NPSR antag inconclusive, ALDH1A1 block 28.2µM and IMPase Li inh inconclusive.
For N#CC1=C(N)Oc2ccccc2C12C(=O)Nc1n[nH]c(-c3ccccc3)c12 (configuration not stated) the results were NPSR antag inactive, ALDH1A1 block inactive, IMPase inh inactive, IMPase Li inh inactive, HPGD inh inactive and PNC assembly inh inactive.
For COc1cccc(-c2nc(CS(=O)(=O)CC(=O)N3CCN(c4ccccn4)CC3)c(C)o2)c1 the results were NPSR antag inactive, ALDH1A1 block 31.6µM, IMPase inh inactive, IMPase Li inh inactive, HPGD inh inactive and PNC assembly inh inconclusive.
CC(C)(C)NC(=O)CN1CCN(C(=O)CCl)CC1 was read as NPSR antag inactive, ALDH1A1 block 0.316µM and IMPase Li inh inactive.
Screening O=S(=O)(c1ccccc1)c1nc(-c2ccco2)oc1NCc1cccnc1 returned NPSR antag inactive[7.67 µM], ALDH1A1 block inconclusive, IMPase inh inactive, IMPase Li inh inactive, HPGD inh inactive and PNC assembly inh inactive.
`O=C(OCC#CCSc1nc2ccccc2o1)c1ccco1` gave NPSR antag inactive, ALDH1A1 block inactive, IMPase inh inactive, IMPase Li inh inactive, HPGD inh inactive and PNC assembly inh -83.3.
`CN(C)C(=O)N1CCCC(C(=O)NCc2cccs2)C1` (configuration not stated) gave NPSR antag inactive, ALDH1A1 block inactive, IMPase inh inactive, IMPase Li inh inactive, HPGD inh inactive and PNC assembly inh inconclusive.
Screening CCCCC(=O)NC(=S)Nc1cccc(NC(=O)CC)c1 returned NPSR antag inactive, ALDH1A1 block inactive, IMPase inh inactive, IMPase Li inh inactive, HPGD inh inactive and PNC assembly inh inactive.
Screening O=C(Nc1nnc(C2CCCCC2)s1)c1ccc(Br)s1 returned NPSR antag inconclusive, ALDH1A1 block inactive, IMPase inh inactive, IMPase Li inh 10µM, HPGD inh inactive and PNC assembly inh inactive.
`Oc1ccc(CN2CCc3ccccc3C2)c2cccnc12` gave NPSR antag 4µM, ALDH1A1 block inactive, IMPase inh inactive, IMPase Li inh inactive, HPGD inh inactive and PNC assembly inh inactive.
Cc1ccc(NCCC(=O)c2ccc(Br)cc2)cc1 was read as NPSR antag inactive, ALDH1A1 block 0.794µM, IMPase inh inactive, IMPase Li inh inactive, HPGD inh inactive and PNC assembly inh inactive.
For O=C(Cc1ccc(S(=O)(=O)N2CCCCC2)s1)Nc1ccc(F)c(F)c1 the results were NPSR antag inactive, ALDH1A1 block inconclusive, IMPase Li inh inactive, HPGD inh inactive and PNC assembly inh -86.3.
Screening COc1ccc(OC)c(N(CC(=O)Nc2cccnc2)S(=O)(=O)c2ccc(C)cc2)c1 returned NPSR antag inactive, ALDH1A1 block inactive, IMPase inh inactive, IMPase Li inh inactive, HPGD inh 7.1µM and PNC assembly inh inactive.
`CN(C)NC(=O)c1ccsc1NC(=O)c1ccc(S(=O)(=O)N2CCCC2)cc1` gave NPSR antag inactive.
For COc1ccccc1/C=C/C=N/N1CCN(Cc2ccc(Cl)cc2)CC1 the results were NPSR antag inactive, ALDH1A1 block 18µM, IMPase inh inactive, IMPase Li inh inactive, HPGD inh inactive and PNC assembly inh inactive.
For O=C(Nc1ccon1)c1sc2cc(F)ccc2c1Cl the results were NPSR antag inactive, ALDH1A1 block inactive, IMPase inh inactive, IMPase Li inh inactive, HPGD inh inactive and PNC assembly inh -100.
For COc1ccccc1N(C)S(=O)(=O)c1ccc(C(=O)OCC(=O)Nc2cc(C)on2)cc1 the results were NPSR antag inactive, ALDH1A1 block inactive and IMPase Li inh inactive.
For Cc1nn(Cc2ccccc2)c2c1C(c1cccnc1)C(C#N)=C(N)O2 (configuration not stated) the results were NPSR antag inactive, ALDH1A1 block 7.9µM, IMPase inh inactive, IMPase Li inh inactive, HPGD inh inactive and PNC assembly inh inactive.
O=C(OCc1nc2ccccc2s1)c1cccc(S(=O)(=O)N2CCOCC2)c1 was read as NPSR antag inconclusive, ALDH1A1 block inactive, IMPase inh inactive, IMPase Li inh inactive, HPGD inh inactive and PNC assembly inh -100.
Screening CC(C)CNC(=O)c1ccc(NC(=O)c2cccs2)cc1 returned NPSR antag inactive, ALDH1A1 block inactive, IMPase Li inh inactive, HPGD inh 17.8µM and PNC assembly inh inactive.
NS(=O)(=O)c1ccc(CCNC(=O)c2cc(-c3ccc(Br)cc3)nc3ccccc23)cc1 was read as NPSR antag inactive, ALDH1A1 block inactive and IMPase Li inh inactive.
